These results are taken from PubChem BioAssay (NCI).

What all share (test): NCI-60 one-dose screen, 48 h (100 = growth as untreated, 0 = no growth, -100 = all killed)
One experiment deals with HCT-15 colon. Conditions: 10 µM unless noted.
The test system of the next experiment is HT29 colon. Conditions: 10 µM unless noted.
Another experiment has as its system SNB-75 CNS. The note with it: 10 µM unless noted.
The next experiment has as its system SNB-19 CNS. The note with it: 10 µM unless noted.
The next experiment deals with U251 CNS. Conditions: 10 µM unless noted.
In another experiment the test system is PC-3 prostate. The note with it: 10 µM unless noted.
The test system of a further experiment is UACC-62 melanoma. Conditions: 10 µM unless noted.
For a further experiment, the system named is LOX IMVI melanoma. The note with it: 10 µM.
The test system of another experiment is SK-MEL-28 melanoma. Conditions: 10 µM unless noted.
A further experiment concerns SK-MEL-2 melanoma. Conditions: 10 µM unless noted.
Another experiment relates to EKVX NSCLC. The note with it: 10 µM unless noted.
In the next experiment the test system is UO-31 renal. The note with it: 10 µM unless noted.
In the next experiment the test system is TK-10 renal. Conditions: 10 µM unless noted.
Another experiment relates to ACHN renal. The note with it: 10 µM unless noted.
Another experiment deals with CAKI-1 renal. Conditions: 10 µM unless noted.
In the next experiment the test system is A498 renal. Conditions: 10 µM unless noted.
A further experiment has as its system SN12C renal. Conditions: 10 µM unless noted.
Another experiment deals with CCRF-CEM leukemia. Conditions: 10 µM unless noted.

Molecules are shown by their SMILES. About 83,000 compounds went through this panel and 20% of them were active in at least one assay; those are over-represented in the sample as a whole.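 In brief: 96-well plates, 48 h treatment, single concentration, percent growth endpoint.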 A number with no mark means an inactive call. The source made the active and inactive calls. Rule for the calls: active = growth percent below 10; inactive = the rest.

With `COc1ccc(C(=O)/C=C/c2ccccc2Cl)cc1S(N)(=O)=O`, the growth is 92.9% in the experiment with HCT-15 colon; 109% in the experiment on HT29 colon; 107% in the experiment with SNB-75 CNS; 97.4% with SNB-19 CNS; 109% in the experiment with U251 CNS; 106% in the experiment with PC-3 prostate. In addition, the growth in the experiment with UACC-62 melanoma is 92.9%; in the experiment with LOX IMVI melanoma it was 105%; with SK-MEL-28 melanoma it was 103%; in the experiment with SK-MEL-2 melanoma it was 108%; with EKVX NSCLC it was 97.3%; with UO-31 renal, 84.9%. Moreover, the growth was 97.6% in the experiment with TK-10 renal, 101% in the experiment with ACHN renal, 102% with CAKI-1 renal and 119% in the experiment on A498 renal.

As to `NS(=O)(=O)c1ccc(-n2cc(-c3cccc(NC(=O)c4ccc(Cl)c(C(F)(F)F)c4)c3)nn2)cc1`, the growth with HCT-15 colon was 41.6%; in the experiment on HT29 colon it was 9.41% (active); with SNB-75 CNS, 5.75% (active); in the experiment with SNB-19 CNS, 32.3%; in the experiment with U251 CNS, -54.8% (active); with PC-3 prostate it was 17.7%. Also, the growth is 35% in the experiment on UACC-62 melanoma; -33.3% (active) in the experiment with LOX IMVI melanoma; -14.5% (active) in the experiment on SK-MEL-28 melanoma; 78.3% in the experiment with SK-MEL-2 melanoma; 46.5% with EKVX NSCLC; 34.3% with SN12C renal. In addition, the growth is 51% in the experiment with UO-31 renal; 23.2% in the experiment on ACHN renal; 33.2% in the experiment with CAKI-1 renal; 91.1% with A498 renal; 28.3% with CCRF-CEM leukemia.

For the compound `N#Cc1c(NCc2ccccc2)n[nH]c1Nc1ccccc1`, the growth in the experiment with HCT-15 colon was 42.4%; with HT29 colon it was 84.3%; with SNB-75 CNS, 57.4%; in the experiment on SNB-19 CNS, 54.8%; in the experiment on U251 CNS, 45.9%; in the experiment on PC-3 prostate it was 40.1%. Besides, the growth with UACC-62 melanoma was 64.9%; in the experiment on LOX IMVI melanoma it was 58.4%; in the experiment on SK-MEL-28 melanoma it was 79.1%; in the experiment with SK-MEL-2 melanoma, 20.7%; in the experiment on EKVX NSCLC, 52.8%; in the experiment with SN12C renal, 50.8%. For the same compound, the growth is 38.5% in the experiment with UO-31 renal; 75.5% with TK-10 renal; 38.1% in the experiment on ACHN renal; 33.4% with CAKI-1 renal; 79% in the experiment with A498 renal; 18.3% in the experiment on CCRF-CEM leukemia.

As to `COc1ccc(C(=O)/C=C/c2cccc3ccccc23)cc1S(N)(=O)=O`, the growth in the experiment with HCT-15 colon is -65.3% (active); with HT29 colon, -39.5% (active); with SNB-75 CNS, 51.2%; in the experiment with SNB-19 CNS, 10.5%; with U251 CNS, -93.9% (active); with PC-3 prostate it was 12.8%. The growth with UACC-62 melanoma was -58% (active); with LOX IMVI melanoma, -84.2% (active); in the experiment with SK-MEL-28 melanoma it was -50.8% (active); in the experiment with SK-MEL-2 melanoma, 45.8%; with EKVX NSCLC, -6.08% (active); with SN12C renal, 6.92% (active). Besides, the growth in the experiment on UO-31 renal is -68.9% (active); with TK-10 renal, 22.6%; in the experiment on ACHN renal, -27.1% (active); with CAKI-1 renal it was 13.9%; in the experiment on A498 renal, 107%; with CCRF-CEM leukemia, 4.74% (active).
